# NOMO-1 viab: NOMO-1 AML cell viability reduction, primary screen, STK33 inhibitor project, CellTiter-Glo luminescence; 37,000 tested, 7.5% active; inhibition, % (concentration not given with the values); AID 2330, 2010; NOMO-1 AML viability, 72 h; in the data active = inhibition above about 80%; inconclusive = no clear call, values can overlap the other calls
# ROS inducer: ROS inducers in U2OS cancer cells, primary screen, cell-based, H2DCF-DA fluorescence; U2OS ROS induction; ROS induction (% of piperlongumine), % at 10 µM; 46,000 tested, 2% active; in the data active = ROS induction above about 79%, passing the limit was not always enough; inconclusive = no clear call, values can overlap the other calls;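 note: 0% = DMSO vehicle median and 100% = reference compound median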
# PD-1 reverse act: activators reversing PD-1 mediated T-cell inhibition, primary screen, luminescence, primary human CD4 T cells, PD-L1 beads | 29,000 tested, under 10 active | AID 2316, 2010 | activation, % (test concentration not listed) | CellTiter-Glo 96 h; call rule not given here;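 note: 0% = median vehicle wells and 100% = positive control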
# Active calls of the source: *; ? = inconclusive; / = no result shown. The entries come from a sample that favours hits as a whole.
SMILES,NOMO-1 viab,ROS inducer,PD-1 reverse act
COC(=O)C1=C(O)/C(=C/c2ccc(O)cc2)SC1=Nc1ccccc1,/,163.6*,/
COc1ccc(NC(=O)Nc2cccc3c2O[C@H](CN(C)Cc2ccc(Oc4ccccc4)cc2)[C@H](C)CN([C@H](C)CO)C3=O)cc1,43.9,10.9,-1.1
O=C(NC1CCCC1)c1ccc(COc2cc(Cl)ccc2Cl)o1,/,1.0,/
CC1(C)CCc2cc(-c3ccn(S(=O)(=O)c4cccc(C(F)(F)F)c4)n3)ccc2O1,17.9,14.0,1.2
Cc1cc(C)cc(NC(=O)Nc2ccccc2C(=O)Nc2cc(C)cc(C)c2)c1,/,-5.1,/
CC1(C)CC(=O)c2cc3c(N)c(C(=O)Nc4ccccc4)sc3nc2C1,/,10.6,/
CC1=C(c2ccc(C)cc2)S(=O)(=O)NC1=NC1CCN(Cc2ccccc2)CC1,/,5.1,/
COc1cccc(C2CC(C(F)(F)F)n3ncc(C(=O)NCc4cccnc4)c3N2)c1 (centres undefined),-6.1,100.7*,-0.4
COc1cc(NC(=O)COc2ccc(Cl)cc2Cl)ccc1NC(=O)c1ccccc1Cl,38.9,1.0,1.5
CSc1sc(Cl)c2c1/C(=N\O)CC(C)(C)C2,109.5*,-14.4,-5.0
Cc1cc(C)c(S(=O)(=O)N2CCN(c3ccc([N+](=O)[O-])c(NCc4ccco4)c3)CC2)c(C)c1,1.8,/,/
COC(=O)C1=CN(C(CC(C)C)C(=O)OC)C=C(C(=O)OC)C1c1ccc(Br)cc1 (centres undefined),50.5,95.0*,-1.8
O=C(CSc1ncnc2c1nnn2Cc1ccc(F)cc1)c1ccccc1,/,21.6,/
COc1ccc(CN(C)C[C@@H]2Oc3ccc(NC(=O)Nc4ccc(C(F)(F)F)cc4)cc3C(=O)N([C@@H](C)CO)C[C@@H]2C)cc1,99.9*,-1.0,0.9
CC(C)NC(=O)Nc1ccc2c(c1)CC(=O)N([C@@H](C)CO)C[C@H](C)[C@H](CN(C)C(=O)Nc1ccc(F)cc1)O2,-6.2,111.2*,0.2
Cn1ccnc1SCC(=O)Nc1ccc(S(N)(=O)=O)cc1,/,-10.8,/
O=C(CC1CCCCCCCCCCC1)N1CCOCC1,/,6.2,/
C[C@H](CO)N1C[C@H](C)[C@H](CN(C)Cc2ccc3c(c2)OCO3)Oc2c(NC(=O)Nc3ccc(F)cc3)cccc2C1=O,54.6,2.7,-0.6
O=c1c2ccccc2nc(SCc2ccc3c(c2)OCO3)n1-c1ccccc1,11.1,107.2*,1.6
Cc1ccc(C(=O)Oc2c(C)cc(-c3nn(C)c(=O)c4ccccc34)cc2C)cc1,/,69.1,/
O=C(Cc1ccccc1)NC1CCCCC1NC(=O)Cc1ccccc1 (centres undefined),/,-7.4,/
CC(C)NC(=O)N(C)C[C@H]1Oc2ccc(NC(=O)Nc3ccc(C(F)(F)F)cc3)cc2CC(=O)N([C@H](C)CO)C[C@H]1C,?,0.7,0.7
CN1C=C(c2ccccc2)N(c2ccccc2)C1,10.6,11.9,1.1
CC(C)n1c(SCC(=O)C(C)(C)C)nc2cc(C(F)(F)F)ccc21,/,4.5,/
Clc1ccc(C2=NN=C(N3CCCC3)SC2)cc1,99.1*,4.9,-5.2
SMILES,NOMO-1 viab,ROS inducer,PD-1 reverse act
CC1(C)C(=O)C=C[C@@]2(C)C1CC(=O)[C@]1(C)C2CC[C@@]2(C)[C@H](c3ccoc3)OC(=O)[C@H]3O[C@]321 (some centres undefined),88.2*,15.4,/
C[C@@H]1CCCCO[C@@H](CN(C)Cc2ccncc2)[C@@H](C)CN([C@H](C)CO)C(=O)c2cc(NS(=O)(=O)c3ccc(Cl)cc3)ccc2O1,17.3,34.4,-0.7
O=[N+]([O-])c1nn(-c2ccc(Cl)cc2)n(O)c1=NCc1ccccn1,112.4*,/,-8.4
C(=C\c1ccccc1)/CN1CCN(C(c2ccccc2)c2ccccc2)CC1,24.8,26.0,/
C[C@H](CO)N1C[C@H](C)[C@H](CN(C)C(=O)Nc2cccc3ccccc23)Oc2ncc(-c3cc4ccccc4o3)cc2C1=O,/,115.3*,/
Cn1cc(C2=C(c3cn(CCCSC(=N)N)c4ccccc34)C(=O)NC2=O)c2ccccc21,141.6*,75.8*,-9.3
O=C(CCC1CCCCC1)Nc1nc2ccccc2s1,/,-4.8,/
Cc1c(Cl)cccc1NC(=O)c1cccnc1Cl,/,-2.5,/
CCOC(=O)Cn1cc(/C=C2\C(=O)NC(=O)N(c3ccc(F)cc3)C2=O)c2ccccc21,/,44.0,/
O=C(CSC1=NC(=O)C(c2ccccc2)C(=O)N1)NC1CCCCC1 (centres undefined),13.0,30.5,-0.4
O=C(CCS(=O)(=O)c1nc(-c2ccccc2)cc(C(F)(F)F)n1)Nc1ccc(Cl)cc1Cl,125.5*,100.6*,-16.3
Cc1ccc(S(=O)(=O)Nc2ccc3c(c2)C(=O)N([C@H](C)CO)C[C@H](C)[C@H](CN(C)C(=O)Nc2ccc(C(F)(F)F)cc2)OCCCC[C@@H](C)O3)cc1,114.3*,65.2,-5.1
CC(=O)c1cccc(NC(=O)Nc2nn(Cc3c(F)cccc3Cl)cc2Br)c1,106.0*,-6.3,-9.0
CCCOc1ccc(C(=O)Nc2ccc3c(c2)Cc2ccccc2-3)cc1,/,-10.4,/
C[C@@H]1CCCCO[C@H](CN(C)Cc2ccc(C(F)(F)F)cc2)[C@@H](C)CN([C@H](C)CO)C(=O)c2cc(NS(=O)(=O)c3cccs3)ccc2O1,76.9,44.3,/
Cc1noc(C)c1NC(=O)N(C)C[C@@H]1Oc2ccc(NC(=O)NC3CCCCC3)cc2CC(=O)N([C@H](C)CO)C[C@H]1C,7.2,1.8,1.5
CC(C)(C)NC(=O)c1ccccc1,20.6,-1.4,-0.3
O=C(NC(=O)c1ccccc1Cl)NC1CC1,/,-7.2,/
C[C@H]1CN([C@@H](C)CO)C(=O)Cc2cc(NC(=O)CCCCCC(=O)Nc3ccccc3N)ccc2O[C@H]1CN(C)C,?,-0.8,0.8
CCOc1cc(S(=O)(=O)NCc2cccnc2)ccc1Cl,27.7,74.9,1.4
COc1ccc(/C=C2\CC/C(=C\c3ccc(C)cc3)C2=O)cc1,10.8,8.5,0.5
COc1cc(OC)cc(C(=O)c2ccc(C(=O)NC3(c4ccccc4)CC3)cc2)c1,/,-0.1,/
C[C@@H]1C[C@H]2[C@@H]3CCC4=CC(=O)C=C[C@]4(C)[C@@]3(Cl)[C@@H](O)C[C@]2(C)[C@@]1(OC(=O)c1ccco1)C(=O)CCl,113.7*,8.6,-7.0
CC(NS(=O)(=O)N(C)C)c1ccccc1 (centres undefined),/,-7.4,/
COc1ccc(NC(=O)Nc2cccc3c2O[C@@H](CN(C)Cc2ccc(Oc4ccccc4)cc2)[C@H](C)CN([C@@H](C)CO)C3=O)cc1,91.1*,28.7,-0.5
O=C(CCc1nnc2n(Cc3ccc(F)cc3)c(=O)c3ccccc3n12)NC1CCCCCC1,/,-12.2,/
COc1ccc(NC(=O)CSc2cn(Cc3ccc(Cl)cc3)c3ccccc23)cc1,/,6.2,/
CC(C)NC(=O)Nc1ccc2c(c1)CC(=O)N([C@@H](C)CO)C[C@H](C)[C@@H](CN(C)C(=O)Nc1ccc(F)cc1)O2,9.5,-14.6,0.1
CCOC(=O)c1c(/N=C/c2c(O)n(C)c3ccccc23)sc(C)c1C,/,17.9,/
C[C@H](CO)N1C[C@H](C)[C@@H](CN(C)Cc2ccc(-c3ccccc3)cc2)Oc2c(NC(=O)CCCCCC(=O)Nc3ccccc3N)cccc2C1=O,125.0*,117.0*,-1.9
